Assay outcomes: PubChem BioAssay, National Center for Advancing Translational Sciences (NCATS)
TDP1 cell noCPT = qHTS for Inhibitors of human tyrosyl-DNA phosphodiesterase 1 (TDP1): qHTS in cells in absence of CPT. DT40 Tdp1-/- hTDP1 cells, no CPT, ATP luminescence, 48 h. Potency, µM (doses to about 46.2 µM), for the others: top-dose activity change, negative = growth inhibition, actives largely listed as inhibitors. actives 15% (n = 420,000); also: nearly all actives have a fitted effect of over 55% in size
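Chicken DT40 Tdp1-/- cells stably complemented with human TDP1 were seeded at 400 cells/well with DMSO in place of 20 nM camptothecin. After compound pinning, cells grew at least 48 hr at 37 °C; viability read by CellTiter-Glo luminescence.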
HT1080 IDH1KD tx = HT-1080 IDH1 knockdown cell toxicity (counter line); Potency, µM (doses to about 46.1 µM), inactives show at the top dose activity, negative = toxicity, most hits filed as cytotoxic; actives 2% (n = 360,000); HT-1080 IDH1 knockdown viability, ATP luminescence, 48 h;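 also: 0% = DMSO wells and -100% = cell-free medium wells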
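Cytotoxicity counter-line: IDH1KD HT-1080, 48 h, CellTiter-Glo. Curves classed by r2, magnitude and activity.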
HT1080-NT tox = kills 2HG-producing HT-1080-NT fibrosarcoma cells | AID 686970 | Potency, µM (titrated, usually from 46.1 µM), for the others: at the highest dose activity, negative = less viability, usual class: cytotoxic | actives 1.6% (n = 360,000) | HT-1080-NT fibrosarcoma viability, CellTiter-Glo ATP luminescence, 48 h;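 also: NT is the 2HG producing partner of a matched IDH1 knockdown line; 0% = DMSO-treated cells and -100% = media-only wells without cells; nearly all actives have a fitted effect of over 55% in size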
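A 48-hour cytotoxicity screen used HT-1080-NT cells plated 2 hours before compound delivery. ATP-based CellTiter-Glo luminescence measured viability, normalized to DMSO and no-cell controls.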
KB-3-1 cytotox = kills parental KB-3-1 adenocarcinoma cells. KB-3-1 viability, CellTiter-Glo ATP luminescence, 72 h. AID 1347075. actives 1.4% (n = 400,000). Potency, µM (titrated, usually from 46.1 µM), hits mostly cytotoxic; also: nearly all actives have a fitted effect of over 60% in size
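Cytotoxicity in the drug-sensitive parental line KB-3-1 was scored as loss of CellTiter-Glo luminescence following 72 h incubation with compound. Values come from curve fitting of normalized concentration-response data.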
KB-V1 MDR tox = kills drug-selected multidrug resistant KB-V1 cells; Potency, µM (top dose mostly 46.1 µM), hits mostly cytotoxic; KB-V1 MDR cells viability, CellTiter-Glo, 72 h; actives 3.4% (n = 400,000); also: nearly all actives have a fitted effect of over 60% in size
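Potencies derive from concentration-effect curves fitted to normalized luminescence (CellTiter-Glo) of KB-V1 cells treated for 72 h at 37 degrees C in phenol-red-free DMEM containing 10% FBS.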
DT40 TDP1 CPT = growth inhibition of DT40 Tdp1-/-;hTDP1 cells with camptothecin (screen for TDP1 inhibitors) | Potency, µM (top dose mostly 46.2 µM), for inactives: at the top dose activity change, negative = growth inhibition, hits mostly inhibitors | actives 12% (n = 420,000) | chicken DT40 Tdp1-/-;hTDP1 cells + 20 nM CPT, ATP luminescence, 48 h; also: nearly all actives have a fitted effect of over 55% in size
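Chicken DT40 Tdp1-/- cells complemented with human TDP1, 400 cells/well, exposed to compounds plus 20 nM camptothecin for at least 48 h at 37 C; viability read as ATP content by CellTiter-Glo luminescence.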
Active calls of the source: *; i = inactive; ? = inconclusive; · = not tested or not shown. Shown are actives, neighbours in structure and some others; about 19% of the full set was active somewhere. Calls follow the shape of the dose curve; as a rule, active = well fitted curve in the direction sought with a large enough effect; inconclusive = small, poorly fitted or top-dose-only effect, or another doubt; inactive = no such curve, though single readings can be large; an effect the other way counts as inactive or inconclusive. Unless noted, % is scaled to controls: 0 for no effect and ±100 for the full control effect; potency is read from the fitted curve at half-maximal effect.

SMILES	TDP1 cell noCPT	HT1080 IDH1KD tx	HT1080-NT tox	KB-3-1 cytotox	KB-V1 MDR tox	DT40 TDP1 CPT
Cc1cccc(COCC(CC(C)C)N2CCN(C(=O)c3ccc(C(F)(F)F)cc3)CCC2=O)c1 (configuration not stated)	?	-4.7%	0.3%	i	i	23.1µM*
Cc1ccc(-c2nnc(SC(C)C(=O)NCc3ccco3)n2C)cc1 (configuration not stated)	-13.5%	·	·	i	i	-1.0%
CCCNC(=O)c1ccc2c(c1)N(Cc1cccc(C)c1)C(=O)c1ccccc1S2	-12.0%	·	·	·	·	-13.8%
CC(C)c1ccc(/C=N/NC(=O)CN(c2cccc(Cl)c2Cl)S(C)(=O)=O)cc1	?	20.6µM*	18.4µM*	?	?	29.1µM*
COc1cc2c(NC3CCN(C)CC3)nc(N3CCCN(C)CC3)nc2cc1OCCCCCN	-16.5%	·	·	i	i	?
COc1ccc(-c2cc(=O)c3ccccc3s2)cc1	?	-5.3%	-7.1%	i	14.6µM*	?
O=c1cc(-c2ccccc2)c2ccc(O)cc2o1	?	-11.4%	-0.4%	i	i	-15.6%
CCOC(=O)c1c(NC(=O)c2cc3nc(-c4ccccc4)cc(C(F)(F)F)n3n2)sc2c1CCC(C)C2 (configuration not stated)	18.4µM*	·	·	i	i	23.1µM*
O=C(Nc1cccc(Br)c1)N1CCC(CN2CCCCC2)CC1	-12.1%	·	·	i	i	-4.0%
C[C@@]12CCC3c4ccc(OS(=O)(=O)O)cc4CCC3C1CCC2O (some centres not stated)	-2.8%	·	·	·	·	0.8%
NC(=O)C1CCN(c2nnc(-c3ccc(Br)cc3)s2)CC1	·	·	·	i	i	·
C[C@H](CO)N1C[C@H](C)[C@@H](CN(C)S(=O)(=O)c2ccccc2)OCc2cnnn2CCCC1=O	1.2%	4.1%	-3.0%	i	i	3.4%
CC1CCN(C(=O)CSc2nnc3ccc(-c4cccnc4)nn23)CC1	-24.5%	-9.0%	-0.1%	i	?	0.9%
NC(=S)Nc1cccc(F)c1	-5.6%	24.5%	1.5%	i	i	5.1%
Cc1ccc(C)c(NC(=O)C(c2ccccc2)N2Cc3ccccc3C2=O)c1 (configuration not stated)	-25.8%	·	·	·	·	?
CC1CCN(c2ccc(C(=O)Nc3ccc4c(c3)OCO4)cc2[N+](=O)[O-])CC1	9.2µM*	?	-15.4%	i	?	10.3µM*
CCCCCCCCN1C(=O)[C@H](CC(=O)N2CCC(c3ccccc3)CC2)C[C@@]2(C(=O)OC)CC(C)(C)CC=C12	16.4µM*	-1.6%	0.0%	i	i	?
CCOC(=O)c1c(NC(=O)CS(=O)(=O)c2cn(CC)c3ccccc23)sc2c1CCCCC2	?	0.9%	7.0%	i	i	20.6µM*
O=C(CC1C[C@H](C(=O)N2CCOCC2)[C@@]2(CCC3CCCC3)c3[nH]c4ccccc4c3CCN2C1=O)NCc1ccco1 (some centres not stated)	?	2.7%	1.4%	i	i	20.6µM*
CC(=O)c1ccc(-c2nnc(CCC(=O)N3CCCC(C(=O)CC(C)C)C3)o2)s1 (configuration not stated)	?	10.1%	5.6%	i	i	13µM*
O=C(NCCCn1ccnc1)C(=O)Nc1ccccc1	?	26.4%	12.6%	i	i	16.4µM*
COc1ccc(NC(=O)CCCc2nc(-c3ccco3)no2)c(OC)c1	-23.4%	·	·	i	i	-16.7%
CC(C)Cn1c(C(C)NC(=O)Cc2ccccc2)nc2ccccc21 (configuration not stated)	6.51µM*	-3.9%	-4.7%	i	i	11.6µM*
Cc1ccccc1-c1noc(-c2ccccc2OCC(=O)Nc2ccccc2[N+](=O)[O-])n1	-9.5%	·	·	i	i	-20.8%
CS(=O)(=O)c1ccc(Nc2nc(C(N)Cc3ccccc3)cs2)cc1 (configuration not stated)	20.6µM*	-12.7%	-17.0%	i	i	?
SMILES	TDP1 cell noCPT	HT1080 IDH1KD tx	HT1080-NT tox	KB-3-1 cytotox	KB-V1 MDR tox	DT40 TDP1 CPT
C#Cc1ccc(CN2CCCC(C(=O)Nc3ccccc3Oc3cccnc3)C2)cc1 (configuration not stated)	?	-5.0%	-4.3%	i	i	?
Cc1ccc(NC2Sc3ccccc3NC2=O)cc1 (configuration not stated)	?	-1.8%	0.0%	i	i	?
Cc1nn(C)cc1S(=O)(=O)NC1CCCC1	-2.6%	10.9%	-0.4%	i	i	10.2%
CCc1nc2ccc(C(=O)Nc3cc(-c4ccccc4)ccc3OC)cn2c1N(CC)CCN(C)C	18.4µM*	13µM*	18.4µM*	?	?	16.4µM*
COc1ccc(S(=O)(=O)CC(=O)c2cc3cc(Br)ccc3oc2=O)cc1	11.6µM*	-4.4%	7.3%	i	?	?
CS(=O)(=O)c1ccc(Nc2nc(C(N)Cc3ccc(C(F)(F)F)cc3)cs2)cc1 (configuration not stated)	-83.8%	?	18.4µM*	?	?	20.6µM*
COc1cccc(NC(=O)C(=O)NCC(c2ccc3c(c2)OCO3)N2CCOCC2)c1 (configuration not stated)	16.4µM*	·	·	i	i	?
CC(C)CC1Nc2ncnc(N3CCN(c4ccccc4)CC3)c2N(Cc2ccc(Cl)cc2)C1=O (configuration not stated)	18.4µM*	-10.9%	-2.4%	i	?	?
O=C(O)CCC/C=C\C[C@@H]1CO[C@H](C(F)(F)F)O[C@@H]1c1ccccc1O	-3.7%	·	·	·	·	-2.1%
COc1cccc(C(=O)Nc2cc(-c3ccccc3)nn2-c2ccccc2)c1	?	·	·	i	i	?
Cc1ccc(C)c2c1sc(=NC(=O)CN1C(=O)CCC1=O)n2C	20.6µM*	11.5%	-5.8%	i	i	?
COc1ccc(S(=O)(=O)NC(CC(=O)NCCc2ccc(OC)c(OC)c2)C(C)C)cc1 (configuration not stated)	-3.0%	9.1%	11.5%	i	i	-3.4%
CN(C)c1ccc(CNC(=O)C2CCCN(S(=O)(=O)c3ccc4c(c3)oc(=O)n4C)C2)cc1 (configuration not stated)	-18.3%	·	·	i	i	?
CC(C)CC(COCc1ccc([N+](=O)[O-])cc1)N1CCN(C(=O)c2ccc(C(F)(F)F)cc2)CCC1=O (configuration not stated)	?	-10.9%	-3.5%	?	i	18.4µM*
COc1ccc(-c2cc(C(F)(F)F)n3nc(C(=O)Nc4sc5c(c4C(=O)OC(C)C)CCC(C)C5)cc3n2)cc1 (configuration not stated)	1.5%	·	·	i	i	13.4%
CCc1ccc2oc(C(=O)Nc3ccccc3C(=O)OC)cc(=O)c2c1	?	·	·	i	i	-12.2%
